Molecules are shown by their SMILES.
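Further: KINOMEscan kinase panel screen.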

For the assay, the system named is TNK1. Conditions: concentration: 1 μM,replicates: in singlicate; n = 1.
With `CN1CCN(CCCNc2nccc(-c3c(-c4ccc(F)cc4)nn4cc(C(N)=O)ccc34)n2)CC1` [GW622475], the “%Inh” value is recorded as 0%.
The value for `C[C@@H]1CNc2c(sc3ccc4nc(-c5ccc(O)cc5)ccc4c23)C(=O)N1` was 14%.
For the compound `CCn1c(-c2nonc2N)nc2cncc(Br)c21` [SB-738004], the “%Inh” value was 0%.
The value for `C[C@@H]1CCN(C(=O)N2CCCC2)C[C@@H]1N(C)c1ncnc2[nH]ccc12` was 69%; that for `CS(=O)c1ccc(-c2coc3ccc(-c4n[nH]c(=O)o4)cc23)cc1` (stereo not shown) was 0%.
Regarding `CCn1c(-c2nonc2N)nc2cncc(CNC3CCNCC3)c21.Cl` [SB-747651], the “%Inh” value is 0%.
On to `C[C@@H](Oc1cc(-n2cnc3cc(-c4cnn(C)c4)ccc32)sc1C(N)=O)c1ccccc1Cl` [GSK580432], for which the “%Inh” value was found to be 59%.
The result for `CN1CCN(CCNc2nc3cc(Oc4ccc(NC(=O)Nc5cc(C(F)(F)F)ccc5F)cc4)ccc3[nH]2)CC1.Cl.Cl` [GW768504] reads 30%; that for `CCNCC(Cc1ccccc1)NC(=O)c1cc(Br)c(-c2ccnc3[nH]ccc23)s1.Cl.Cl` (stereo not shown) [GSK1383280], 0%.
The value for `CCCC(=O)Nc1n[nH]c2ncccc12` [SB-601436] was 0%.
The value for `COc1cccc(C2=C(Nc3cccc(Cl)c3)C(=O)NC2=O)c1` [SB-341556] was 32%.
As for `C[C@@H]1CNc2c(sc3ccc4nc(-c5ccncc5)ccc4c23)C(=O)N1`, the “%Inh” value came to 22%.
The result for `CC(=O)c1c(-c2ccncc2)[nH]c(-c2ccncc2)c1C` [GW493036] reads 0%.

Source of the values: article PMC5540273 (PLoS ONE, 2017).
